Calls of active or inactive are those of the source. The rule behind the calls is not given here.
Biological target: Pantothenate synthetase (Mycobacterium tuberculosis (strain ATCC 25618 / H37Rv)) (UniProt P9WIL5)
Test: Coupled enzyme confirmation of inhibitors against recombinant Mtb PanC (AID 375);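 note: 0% = full reaction with vehicle and 100% = no enzyme background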
Conditions: coupled enzyme assay; at 10 µM, active compounds read high

Chain of Pantothenate synthetase (Mycobacterium tuberculosis (strain ATCC 25618 / H37Rv)) (P9WIL5 whole entry, looked up): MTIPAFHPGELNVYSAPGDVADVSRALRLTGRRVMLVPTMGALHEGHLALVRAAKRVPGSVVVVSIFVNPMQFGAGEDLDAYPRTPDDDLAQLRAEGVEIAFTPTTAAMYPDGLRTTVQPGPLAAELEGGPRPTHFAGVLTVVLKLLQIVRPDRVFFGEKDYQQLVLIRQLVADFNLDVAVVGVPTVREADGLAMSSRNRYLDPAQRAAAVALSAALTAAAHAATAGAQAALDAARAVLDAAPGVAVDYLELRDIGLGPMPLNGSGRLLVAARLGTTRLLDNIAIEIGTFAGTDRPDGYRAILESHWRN

Row | Structure (SMILES) | inhibition
1 | CCOC(=O)CSc1nc2cc(C(=O)N3CCC(C(N)=O)CC3)ccc2c(=O)n1-c1ccccc1 | 0% (inactive)
2 | CCC(C)(C)n1nnnc1C(c1cc2cc(C)ccc2[nH]c1=O)N1CCCC1 (centres undefined) | 8% (inactive)
3 | COc1cccc(-c2csc3nnc(SCC(=O)c4ccc(NC(C)=O)cc4)n23)c1 | 1% (inactive)
4 | COc1ccc(Cl)c(N2CCN(CCCNC(=O)Nc3ccc(C)cc3)CC2)c1 | 0% (inactive)
5 | Cn1c(C(=O)NCCN2CCN(c3ccccc3F)CC2)cc2c(=O)n(C)c3ccccc3c21 | 7% (inactive)
6 | CN(C)S(=O)(=O)NC(c1ccccc1)c1ccccc1 | 4% (inactive)
7 | O=C(CSc1nnnn1C1CCCC1)Nc1cccc(NC(=O)c2ccco2)c1 | 5% (inactive)
8 | COc1ccc(-c2cc(C(F)(F)F)n3ncc(C(=O)NCC4CCCO4)c3n2)cc1 (centres undefined) | 0% (inactive)
9 | COC(=O)c1cccc(NC(=O)CSc2nnc(COc3ccc(C#N)cc3)n2-c2ccccc2)c1 | 2% (inactive)
10 | CCC(=O)NC1(C(F)(F)F)C(=O)NC(C)=C1C#N (centres undefined) | 6% (inactive)
11 | CCOc1ccccc1C(=O)Nn1c(C2CCC2)nc2ccccc2c1=O | 0% (inactive)
12 | Cc1csc(NC(=O)CCCSc2nc3ccccc3s2)n1 | 0% (inactive)
13 | CCOc1ccc(C2CC(c3ccccc3C)n3nc(N)nc3N2)cc1 (centres undefined) | 0% (inactive)
14 | Cn1c(=O)c2c(nc(NCCCO)n2CCc2ccccc2)n(C)c1=O | 0% (inactive)
15 | CCOC(=O)c1nnn(CC(=O)Nc2cccc(F)c2)c1C(=O)OCC | 3% (inactive)
16 | Cc1[nH]nc2c1C(=O)CCC2 | 0% (inactive)
17 | Cc1cccc(C(=O)N2CCC(n3nnc4cc(F)ccc43)CC2)c1 | 0% (inactive)
18 | Clc1ss/c(=N\c2ccccn2)c1Cl | 0% (inactive)
19 | COc1ccccc1N1CCN(c2nc3ccccc3nc2C(C#N)C(=O)OC(C)C)CC1 (centres undefined) | 1% (inactive)
20 | Cc1ccccc1-n1nnc2c(=O)oc3ccccc3c21 | 0% (inactive)
21 | COc1ccc(C(=O)c2ccccc2)c(O)c1 | 1% (inactive)
22 | CS(=O)(=O)N1CCN(CC2CC3C=CC2C3)CC1 (centres undefined) | 8% (inactive)
23 | CCOC(=O)c1c(N)c(C#N)nn1-c1ccccc1C(=O)OC | 0% (inactive)
24 | CCOC(=O)N1CCC(NC(=O)c2ccc3c(c2)sc2nc(-c4cccc(OC)c4)cn23)CC1 | 0% (inactive)

From PubChem BioAssay
